KB-V1 MDR tox = KB-V1 MDR subline cytotoxicity | KB-V1 MDR cells viability, CellTiter-Glo, 72 h | Potency, µM (top dose mostly 46.1 µM), actives largely listed as cytotoxic | 400,000 compounds, 3.4% hits; further: on the % scale 0 is the no-effect control and ±100 the full control effect; nearly all actives have a fitted effect of over 60% in size
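Cytotoxicity toward P-gp-expressing KB-V1 cells was determined as loss of CellTiter-Glo luminescence after 72 h at 37 degrees C. Compounds were tested in quantitative HTS format across a concentration range, with curves fitted to normalized data.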
MCF10A rereplic = DNA re-replication induction in MCF 10a cells; Potency, µM (top dose mostly 46.1 µM), for inactives: top-dose activity, positive = re-replication, most hits filed as activators; MCF 10A DNA re-replication, Hoechst nuclear intensity, 48 h; AID 624296; 350,000 compounds, 2.9% hits; further: % of control where 0% means no effect; nearly all actives have a fitted effect of over 50% in size
SW480 rerep = DNA re-replication induction in SW480 cells. SW480 DNA re-replication, Hoechst DNA content imaging, 48 h. Potency, µM (titrated, usually from 46.1 µM), for the others: at the highest dose re-replication activation, actives largely listed as activators. 340,000 compounds, 1.8% hits. AID 624297; further: % of control where 0% means no effect; nearly all actives have a fitted effect of over 55% in size
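Image-based DNA-content assay: after two days of treatment, nuclei were labelled with the DNA dye Hoechst and imaged, and hits were compounds raising the count of nuclei showing high fluorescence intensity.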
HT1080 IDH1KD tx = kills HT-1080 cells with IDH1 knockdown. HT-1080 IDH1 knockdown viability, ATP luminescence, 48 h. Potency, µM (titrated, usually from 46.1 µM), without a hit: at the highest dose activity, negative = toxicity, usual class: cytotoxic. 360,000 compounds, 2% hits. AID 686971;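 further: 0% = DMSO wells and -100% = cell-free medium wells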
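% activity derives from luminescence (CellTiter-Glo), normalised to DMSO and no-cell wells. HT-1080-IDH1KD cells, 750/well, had 48 h compound exposure at 37 °C.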
HT1080-NT tox = kills 2HG-producing HT-1080-NT fibrosarcoma cells | 360,000 compounds, 1.6% hits | Potency, µM (highest dose often 46.1 µM), inactives show top-dose activity, negative = less viability, hits mostly cytotoxic | HT-1080-NT fibrosarcoma viability, CellTiter-Glo ATP luminescence, 48 h;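 further: NT is the 2HG producing partner of a matched IDH1 knockdown line; 0% = DMSO-treated cells and -100% = media-only wells without cells; nearly all actives have a fitted effect of over 55% in size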
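Luminescent CellTiter-Glo readout after 48 hours of compound exposure at 37 degrees C defined viability of HT-1080-NT cells. Activity was normalized to DMSO wells and cell-free media wells; concentration-response curves were fitted and assigned curve classes.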
KB-3-1 cytotox = kills parental KB-3-1 adenocarcinoma cells. KB-3-1 viability, CellTiter-Glo ATP luminescence, 72 h. Potency, µM (top dose mostly 46.1 µM), actives largely listed as cytotoxic. 400,000 compounds, 1.4% hits; further: on the % scale 0 is the no-effect control and ±100 the full control effect; nearly all actives have a fitted effect of over 60% in size
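Cytotoxicity measured as CellTiter-Glo luminescence after 72 h at 37 C. Compound titrations were pinned onto drug-naive KB-3-1 parental adenocarcinoma cells grown in DMEM with 10% FBS, and normalized data fitted to concentration-response curves.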
* = called active by the depositor; i = inactive; u = inconclusive; x = no result shown; [ ] = remark or other dose. Sampled rows, rich in hits. Any-hit rate of the full collection: about 8%. The call rests on the fitted dose curve; in most records, active means well fitted curve in the direction sought with a large enough effect; inconclusive means small, poorly fitted or top-dose-only effect, or another doubt; inactive means no such curve, though single readings can be large; an effect the other way counts as inactive or inconclusive. Potency means the concentration at half of the fitted maximal effect.

SMILES | KB-V1 MDR tox | MCF10A rereplic | SW480 rerep | HT1080 IDH1KD tx | HT1080-NT tox | KB-3-1 cytotox
COc1ccc(C(=O)C[n+]2ccc3c(c2)nc(-c2ccc(OC)cc2OC)n3C)cc1 | i | u | 1% | u | -14% | 15µM*
CCn1nc(C)c(Br)c1C(=O)Sc1ccccc1Cl | i | 18µM* | 23% | u | 16µM* | i
NS(=O)(=O)c1ccc(CNC(=O)/C=C/c2ccc(S(=O)(=O)N3CCOCC3)cc2)cc1 | i | 1% | 19% | 9% | 4% | i
COc1cccc(N=Nc2c(N)[nH][nH]c2=O)c1 | 18µM* | 18% | -4% | -2% | -11% | i
Cc1ccc2ccc(C(Nc3ccccc3)c3ccc(F)cc3)c(O)c2n1 (stereo not drawn) | u | x | x | u | u | i
COc1cc(NC(=O)c2sc3nc(C)nc(N4CCOCC4)c3c2C)cc(OC)c1OC | 23µM* | 2% | 11% | -24% | -12% | i
COc1ccc(C2CC(c3ccc(Cl)cc3)=NN2C(C)=O)cc1 (stereo not drawn) | u | 10% | -2% | -6% | -13% | i
Cc1ccccc1NC(=S)c1nc2ccccc2[nH]1 | u | u | 8% | -24% | -20% | u
CC(C)Cn1c(SC(C)C(=O)Nc2ccc3c(c2)OCCO3)nc2ccccc2c1=O (stereo not drawn) | 21µM* | 5% | 7% | -26% | -24% | i
S=C(c1cn(CCOc2ccccc2)c2ccccc12)N1CCCC1 | u | 26% | -6% | u | u | u
CCCCCc1c(-c2ccc(OC)cc2)ncn1CCc1ccccc1OC | 10µM* | x | x | 16µM* | 21µM* | u
O=c1ccn(C2OC(COP(=O)(O)OC3C(CO)OC(n4ccc(=O)[nH]c4=O)C3O)C(O)C2O)c(=O)[nH]1 (stereo not drawn) | x | 4% | -1% | x | x | x
O=[N+]([O-])c1cc([N+](=O)[O-])c2cc3ccccc3nc2c1 | i | u | u | 4.6µM* | 16µM* | 3.7µM*
Cc1nc(NC(=O)/C=C/c2ccccc2)sc1C(=O)NCCO | i | 0% | -3% | 4% | 0% | i
O=C(O)CSc1nnc(-c2cccs2)n1-c1ccc(Cl)cc1 | i | -3% | 4% | 19% | 16% | i
CN(CC(=O)Nc1ccc(S(=O)(=O)N2CCCC2)cc1)Cc1c(F)cccc1Cl | 7.3µM* | 9% | 6% | 1% | -9% | u
CN(C1CCCCC1)S(=O)(=O)CCNC(=O)c1ccccc1 | i | 1% | -2% | 6% | -1% | i
O=C(CCl)NC1CCCc2ccccc21 (stereo not drawn) | u | 3% | 8% | u | u | i
COc1ccc(-c2cc3nc(-c4ccccc4)cc(N4CCCC(O)C4)n3n2)cc1 (stereo not drawn) | i | 21µM* | u | 21µM* | u | i
O=C(c1ccc(Br)cc1)N1CCN(Cc2ccccc2)CC1 | u | 4% | -5% | 3% | 6% | i
COc1cc(OC)c(OC)cc1CNc1sc2c(c1C(=O)Nc1ccccc1OC)CCC2 | i | x | x | x | x | i
c1ccc(CSc2nnc(-c3cccs3)n2Cc2ccco2)cc1 | u | 14% | -6% | -6% | 0% | u
c1ccc2c(-c3csc(-c4ccncc4)n3)c[nH]c2c1 | u | u | 21µM* | u | u | u
Nc1c(C(=O)NCCN2CCOCC2)c2nc3ccccc3nc2n1-c1cccc(F)c1 | i | 18µM* | 16µM* | -23% | -23% | u
Cc1cccc(N2CCN(C(=O)C3CCN(S(=O)(=O)Cc4ccccc4)CC3)CC2)c1C | i | x | x | x | x | i
SMILES | KB-V1 MDR tox | MCF10A rereplic | SW480 rerep | HT1080 IDH1KD tx | HT1080-NT tox | KB-3-1 cytotox
CC(=O)N(C1=C(N)C(=O)c2ccccc2C1=O)C(C)C | i | 0% | u | -8% | -12% | i
COc1ccc(C(=O)Nc2cccc(-c3nnc(-c4ccco4)o3)c2)cc1 | 13µM* | u | 0% | u | u | u
CC(N)C(=O)NCC(=O)NC1CSSCC(C(=O)O)NC(=O)C(CO)NC(=O)C(C(C)O)NC(=O)C(Cc2ccccc2)NC(=O)C(C(C)O)NC(=O)C(CCCCN)NC(=O)C(Cc2c[nH]c3ccccc23)NC(=O)C(Cc2ccccc2)NC(=O)C(Cc2ccccc2)NC(=O)C(CC(N)=O)NC(=O)C(CCCCN)NC1=O (stereo not drawn) | x | 6% | 2% | x | x | x
S=c1sc2c(Cl)ncnc2n1-c1ccccc1 | u | 2.1µM* | u | u | 21µM* | u
Cc1cc(C)cc(-n2ccnc2SCC(=O)Nc2ccccc2F)c1 | i | x | x | x | x | i
COc1cc2c(cc1OC)C(COc1ccccc1OC)N(C(=O)CC(C)C)CC2 (stereo not drawn) | u | x | x | x | x | i
Cc1cccc(-n2nc(C)c(C(=O)Nc3cc(C)ccc3C)c2-n2cccc2)c1 | i | x | x | x | x | i
Cc1ccc(C)c(N2CCN(C(=O)c3ccc(CS(=O)Cc4ccc(Cl)cc4)o3)CC2)c1 (stereo not drawn) | u | u | 16µM* | -14% | -24% | i
COC(=O)/C=C/c1ccc2c(c1)S(=O)(=O)N(C1CCCC1)[C@H]2CC(=O)OC | u | x | x | x | x | i
CC1CCN(C(=O)COC(=O)c2cc([N+](=O)[O-])ccc2N2CCOCC2)CC1 | u | 0% | -12% | 9% | 0% | i
Cc1ccc(-c2nnc3n2N=C(c2ccc(Br)cc2)CS3)cc1 | i | 0% | -8% | 0% | -9% | i
O=C(NN1C(=O)/C(=C/c2ccc(O)cc2)SC1=S)c1cccc(O)c1 | i | -6% | -11% | 11% | 0% | i
O=C(Cc1ccc(-c2ccccc2)cc1)NNC(=S)NCc1ccco1 | 8.2µM* | u | 1% | -8% | -14% | i
Fc1cccc(Cl)c1CN1CCN(c2nc3ccccc3s2)CC1 | i | 16µM* | 11% | -8% | -16% | i
Cc1ccc(-c2ccc(CN3C(CC(C)C)C(=O)N(Cc4cn(CCC5OCCO5)nn4)CCS3(=O)=O)cc2)cc1 (stereo not drawn) | i | x | x | 18µM* | 18µM* | u
COc1ccccc1-n1cnc2cc(NC(=O)c3ccco3)ccc21 | u | 0% | 3% | u | 11µM* | u

Screens (PubChem BioAssay)
